Laboratory results taken from PubChem BioAssay (NCATS).
Records with an inconclusive call do not appear. Activity calls are given as the source filed them. Unless noted, calls come from the whole dose curve; as a rule, active = well fitted curve in either direction with a large enough effect (not every such curve was filed as active); inconclusive = small, poorly fitted or top-dose-only effect, or another doubt; inactive = flat fitted curve, though single readings scatter.

Experiments:
[1] = AP1 Signaling Pathway (AID 357); conditions: ME-180 AP-1-bla reporter, EGF-induced, beta-lactamase ratio, 5 h; at 7.69 µM (top of the series) unless noted;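 note: ME-180 reporter cells stimulated with EGF at its EC50 level; % is set by controls: 0 for no effect and ±100 for the full control effect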
In short: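 Titration-series screen for positive or negative modulators of EC50 EGF-induced signaling in ME-180 cells carrying an AP-1-driven beta-lactamase reporter. After 5 hours at 37 degrees Celsius, CCF4 460nm/530nm emission ratio gave %Activity; AC50 values derived.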

[2] = NFAT Signaling Pathway (AID 444); conditions: Jurkat NFAT-bla M1, carbachol, beta-lactamase ratio, 5 h; at 7.69 µM (top of the series) unless noted;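 note: carbachol stimulus at about its EC50 of 1 µM final; % is set by controls: 0 for no effect and ±100 for the full control effect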
In short: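 Jurkat cells with NFAT-driven β-lactamase reporter and co-expressed M1 receptor, stimulated with carbachol (final 1 uM, ~EC50), compound titration, 5 h at 37 °C. CCF4 loaded 1 h at RT; 460/530 nm ratio gave %activity and AC50.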

[3] = Stat Signaling Pathway (AID 446); conditions: ME-180 (cervical carcinoma) SIE beta-lactamase reporter, IL-6 stimulated, 5 h; at 7.69 µM (top of the series) unless noted;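 note: ME-180 cervical cancer cells given 40 pM IL-6 alongside compound; SIE-controlled beta-lactamase reporter measured as 460/530 nm FRET emission ratio; % is set by controls: 0 for no effect and ±100 for the full control effect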
In short: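 Overnight-plated ME-180 cells bearing a STAT Inducible Element beta-lactamase reporter; 5 h co-exposure to compound and 40 pM IL-6; values normalized to 300 pM IL-6 and 125 nM JAK inhibitor controls.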

[4] = molecular target: Glucocorticoid receptor (Homo sapiens) (UniProt P04150); test: GR-GFP Redistribution (AID 450;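 active = compounds whose dose series gives a full or clear partial fitted curve of increased nuclear translocation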; note: potency is the fitted concentration of half-maximal effect); conditions: U2OS GR-GFP nuclear translocation, laser cytometry, 2 h
Chain of Glucocorticoid receptor (Homo sapiens) (P04150 whole entry, looked up, the tested form may be a part): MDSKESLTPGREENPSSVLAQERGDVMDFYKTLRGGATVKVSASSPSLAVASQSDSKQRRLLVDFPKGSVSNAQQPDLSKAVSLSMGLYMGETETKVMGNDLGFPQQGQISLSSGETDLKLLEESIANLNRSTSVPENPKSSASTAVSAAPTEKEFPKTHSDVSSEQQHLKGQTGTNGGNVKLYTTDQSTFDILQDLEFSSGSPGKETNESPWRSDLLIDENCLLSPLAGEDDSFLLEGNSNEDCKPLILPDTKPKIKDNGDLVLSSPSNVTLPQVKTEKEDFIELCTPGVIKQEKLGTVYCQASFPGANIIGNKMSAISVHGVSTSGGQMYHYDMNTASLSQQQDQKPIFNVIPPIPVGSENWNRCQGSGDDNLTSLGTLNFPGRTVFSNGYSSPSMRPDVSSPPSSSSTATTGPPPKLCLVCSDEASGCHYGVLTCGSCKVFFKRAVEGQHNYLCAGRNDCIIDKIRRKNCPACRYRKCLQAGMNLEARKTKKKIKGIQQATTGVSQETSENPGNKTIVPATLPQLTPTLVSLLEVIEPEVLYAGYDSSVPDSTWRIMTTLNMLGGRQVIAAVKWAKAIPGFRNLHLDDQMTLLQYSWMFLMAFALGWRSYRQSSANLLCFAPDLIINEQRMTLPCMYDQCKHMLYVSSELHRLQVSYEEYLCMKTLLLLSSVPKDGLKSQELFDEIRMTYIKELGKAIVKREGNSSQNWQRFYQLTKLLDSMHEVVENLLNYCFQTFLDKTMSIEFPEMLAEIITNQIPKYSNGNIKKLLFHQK

[5] = molecular target: Glucocorticoid receptor (Homo sapiens) (UniProt P04150); test: GR-EFC Redistribution (AID 451; calls by dose curve; note: potency is the fitted concentration of half-maximal effect); conditions: CHO-K1 GR-EFC translocation, beta-gal luminescence, 2 h
In short: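 CHO-K1 cells expressing nuclear EA and GR-ED fragments of b-gal; compounds titrated up to 46 uM final, 2 h at 37 C. GR nuclear translocation read as complemented b-gal luminescence after 1 h RT detection.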

[6] = molecular target: Mitogen-activated protein kinase 10 (Mus musculus) (UniProt Q61831); test: JNK3 AlphaScreen Assay (AID 530);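 note: kinase came from lysate of stimulated human HepG2 cells; signal reports phosphorylation of biotinylated GST-cJun 1-79 at Ser73 with 10 µM ATP; % is set by controls: 0 for no effect and ±100 for the full control effect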
In short: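 Activity was read by AlphaScreen after JNK3-containing HepG2 lysate (cytokine pre-activated) phosphorylated biotinylated GST-cJun with 10 uM ATP at room temperature. Phospho-Ser73 cJun antibody with Protein-A acceptor beads provided detection.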

[7] = molecular target: 3',5'-cyclic-AMP phosphodiesterase 4B (Homo sapiens) (UniProt Q07343); test: qHTS Assay for Inhibitors of PDE-IV (AID 607; active = well fitted activation curve with a large enough effect in the main read-out, with a control signal flat, not every such curve was filed as active; note: % of control where 0% means no effect)
Chain of 3',5'-cyclic-AMP phosphodiesterase 4B (Homo sapiens) (Q07343 whole entry, looked up): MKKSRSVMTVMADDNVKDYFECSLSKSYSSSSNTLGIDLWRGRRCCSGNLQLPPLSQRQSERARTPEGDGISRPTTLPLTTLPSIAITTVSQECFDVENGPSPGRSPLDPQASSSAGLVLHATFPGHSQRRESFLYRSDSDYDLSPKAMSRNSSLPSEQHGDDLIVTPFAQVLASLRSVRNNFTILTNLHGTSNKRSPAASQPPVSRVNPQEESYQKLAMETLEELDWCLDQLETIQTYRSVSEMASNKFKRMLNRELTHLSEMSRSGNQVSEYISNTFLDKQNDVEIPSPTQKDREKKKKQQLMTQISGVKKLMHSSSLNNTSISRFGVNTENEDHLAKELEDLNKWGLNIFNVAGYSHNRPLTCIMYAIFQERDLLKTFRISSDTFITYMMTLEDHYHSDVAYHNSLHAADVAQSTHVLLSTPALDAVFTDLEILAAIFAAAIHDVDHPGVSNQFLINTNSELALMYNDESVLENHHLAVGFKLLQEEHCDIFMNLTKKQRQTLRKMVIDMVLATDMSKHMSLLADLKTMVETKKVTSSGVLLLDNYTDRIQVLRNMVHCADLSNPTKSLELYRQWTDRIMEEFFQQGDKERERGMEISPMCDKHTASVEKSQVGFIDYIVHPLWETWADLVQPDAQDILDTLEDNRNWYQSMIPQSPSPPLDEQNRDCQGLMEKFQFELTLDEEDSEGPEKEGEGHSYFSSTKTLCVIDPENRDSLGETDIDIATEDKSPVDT
In short: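 Live HEK293 cells with a modified cyclic nucleotide-gated (CNG) channel report intracellular cAMP via membrane-potential dye fluorescence (ex 535/em 590 nm). Endogenous PDE-IV was targeted. Compounds were tested at up to 22.9 uM final; RO 20-1724 100 uM served as control.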

[8] = molecular target: Cytochrome P450 3A4 (Homo sapiens) (UniProt P08684); test: qHTS Assay for Activators of Cytochrome P450 3A4 (AID 885; active = well fitted curve in the direction sought with a large enough effect; an effect the other way counts as inactive or inconclusive; note: nearly all actives have a fitted effect of over 65% in size)
Chain of Cytochrome P450 3A4 (Homo sapiens) (P08684 whole entry, looked up): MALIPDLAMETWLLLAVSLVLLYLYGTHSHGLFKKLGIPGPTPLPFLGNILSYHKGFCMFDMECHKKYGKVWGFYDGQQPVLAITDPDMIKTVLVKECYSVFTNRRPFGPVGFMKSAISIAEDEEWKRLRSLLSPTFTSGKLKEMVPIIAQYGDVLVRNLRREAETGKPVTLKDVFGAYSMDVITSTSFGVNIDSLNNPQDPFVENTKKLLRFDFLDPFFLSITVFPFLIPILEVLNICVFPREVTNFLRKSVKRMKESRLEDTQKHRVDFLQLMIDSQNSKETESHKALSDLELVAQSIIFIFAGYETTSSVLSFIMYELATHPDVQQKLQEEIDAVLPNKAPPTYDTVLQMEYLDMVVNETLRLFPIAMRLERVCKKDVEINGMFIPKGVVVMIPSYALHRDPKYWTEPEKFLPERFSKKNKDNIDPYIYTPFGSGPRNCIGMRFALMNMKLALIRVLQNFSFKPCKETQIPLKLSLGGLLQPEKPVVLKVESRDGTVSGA
In short: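 Using 20nM recombinant human CYP3A4 in potassium phosphate (200mM), substrate Luciferin-PPXE at 25uM, luminescent luciferin detection followed a 60-min RT NADPH reaction; data scaled to 57 uM ketoconazole.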

[9] = molecular target: Cytochrome P450 1A2 (Homo sapiens) (UniProt P05177); test: p450-cyp1a2 (AID 410; calls by dose curve; note: potency is the fitted concentration of half-maximal effect;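 for activity change, negative = inhibition: -100% = full effect of reference inhibitor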)
Chain of Cytochrome P450 1A2 (Homo sapiens) (P05177 whole entry, looked up): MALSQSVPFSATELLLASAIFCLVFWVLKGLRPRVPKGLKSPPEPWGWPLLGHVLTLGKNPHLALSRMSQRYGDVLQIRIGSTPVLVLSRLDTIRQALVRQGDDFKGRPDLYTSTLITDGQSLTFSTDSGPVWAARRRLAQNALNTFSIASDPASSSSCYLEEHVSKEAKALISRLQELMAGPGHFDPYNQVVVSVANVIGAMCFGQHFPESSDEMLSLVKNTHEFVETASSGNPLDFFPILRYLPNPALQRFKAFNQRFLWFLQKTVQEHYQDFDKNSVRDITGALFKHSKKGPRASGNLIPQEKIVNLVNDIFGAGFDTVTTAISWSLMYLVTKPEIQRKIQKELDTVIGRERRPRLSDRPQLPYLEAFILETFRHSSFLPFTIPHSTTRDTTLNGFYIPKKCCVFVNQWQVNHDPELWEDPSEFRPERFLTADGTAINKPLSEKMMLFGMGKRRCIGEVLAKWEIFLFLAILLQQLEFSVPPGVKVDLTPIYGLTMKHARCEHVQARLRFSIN
In short: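 O-Demethylation of luciferin 6' methyl ether by human CYP1A2 is monitored as luciferase luminescence. Substrate sits at Km (100uM); enzyme is 20nM. Values are scaled to 57 uM furafylline as maximal inhibition.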

[10] = molecular target: Cytochrome P450 2D6 (Homo sapiens) (UniProt P10635); test: qHTS Assay for Inhibitors and Substrates of Cytochrome P450 2D6 (AID 891; active = well fitted curve in the direction sought with a large enough effect; an effect the other way counts as inactive or inconclusive;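 note: luciferin methyl ether substrate demethylated by CYP2D6 with NADPH regeneration; % is set by controls: 0 for no effect and ±100 for the full control effect; nearly all actives have a fitted effect of over 60% in size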)
In short: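 Luminescent read-out of luciferin formed by 5 nM human CYP2D6 demethylating 30 uM Luciferin-ME EGE (Km level) over 60 min at room temperature after NADPH regeneration addition. Data normalized to full inhibition by 1.43 uM quinidine.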

[11] = molecular target: Cytochrome P450 2C19 (Homo sapiens) (UniProt P33261); test: qHTS Assay for Inhibitors and Substrates of Cytochrome P450 2C19 (AID 899; active = well fitted curve in the direction sought with a large enough effect; an effect the other way counts as inactive or inconclusive; note: potency is the fitted concentration of half-maximal effect; nearly all actives have a fitted effect of over 60% in size)
In short: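 Signal comes from luciferase acting on luciferin released by CYP2C19-mediated hydroxylation of Luciferin-H EGE, 10uM (KM). Assay mix: 5nM enzyme, 50mM KPO4; 60 min at 37C with NADPH regeneration. Data normalized against 57uM ketoconazole.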

[12] = molecular target: Guanine nucleotide-binding protein G(i) subunit alpha-1 (Homo sapiens) (UniProt P63096); test: qHTS Assay for Inhibitors of RGS12 GoLoco Motif Activity (Green Fluorophore) (AID 879; active = well fitted curve in the direction sought with a large enough effect; an effect the other way counts as inactive or inconclusive;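 note: 0% = labeled peptide with Gαi1 and full inhibition = labeled peptide alone without protein; negative values mean loss of peptide binding seen as reduced polarization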)
Chain of Guanine nucleotide-binding protein G(i) subunit alpha-1 (Homo sapiens) (P63096 whole entry, looked up): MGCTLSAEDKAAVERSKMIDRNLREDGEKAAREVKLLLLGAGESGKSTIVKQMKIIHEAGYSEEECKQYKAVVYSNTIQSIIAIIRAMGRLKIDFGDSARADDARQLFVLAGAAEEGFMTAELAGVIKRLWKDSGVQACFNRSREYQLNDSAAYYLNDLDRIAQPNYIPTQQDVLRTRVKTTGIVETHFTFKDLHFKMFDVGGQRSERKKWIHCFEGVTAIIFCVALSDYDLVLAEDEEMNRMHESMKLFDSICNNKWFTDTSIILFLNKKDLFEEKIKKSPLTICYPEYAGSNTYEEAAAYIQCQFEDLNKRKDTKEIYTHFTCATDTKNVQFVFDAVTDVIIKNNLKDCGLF
In short: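 A drop in FITC polarization marked displacement of the FITC-tagged RGS12 GoLoco peptide (10 nM) from Gαi1 (50 nM). Compounds were incubated 10 min at room temperature in Tris pH 7.5 buffer containing 150 mM NaCl, 0.1 mM GDP and 0.05% NP40; unlabeled peptide titration served as control.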

[13] = qHTS Assay for Identification of Small Molecule Agonists for Thrombopoietin (TPO) Signaling Pathway (AID 917; active = well fitted curve in the direction sought with a large enough effect; an effect the other way counts as inactive or inconclusive; note: % is set by controls: 0 for no effect and ±100 for the full control effect)
In short: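 Stimulation at the TPO EC50 (26 pM final) was used to detect activators. Ba/F3 mouse cells bearing human TPO receptor and a luciferase reporter under the Glycoprotein IIb promoter were exposed to compounds for 24 hrs at 37 C.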

[14] = molecular target: Muscarinic acetylcholine receptor M1 (Rattus norvegicus) (UniProt P08482); test: qHTS Assay for Antagonists of Acetylcholine Muscarinic M1 Receptor: Kinetic Measurement of Intracellular Calcium Response (AID 943; active = well fitted curve in the direction sought with a large enough effect; an effect the other way counts as inactive or inconclusive;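 note: Fluo-4 calcium signal as peak divided by basal fluorescence over 4 min; nearly all actives have a fitted effect of over 75% in size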)
Chain of Muscarinic acetylcholine receptor M1 (Rattus norvegicus) (P08482 whole entry, looked up): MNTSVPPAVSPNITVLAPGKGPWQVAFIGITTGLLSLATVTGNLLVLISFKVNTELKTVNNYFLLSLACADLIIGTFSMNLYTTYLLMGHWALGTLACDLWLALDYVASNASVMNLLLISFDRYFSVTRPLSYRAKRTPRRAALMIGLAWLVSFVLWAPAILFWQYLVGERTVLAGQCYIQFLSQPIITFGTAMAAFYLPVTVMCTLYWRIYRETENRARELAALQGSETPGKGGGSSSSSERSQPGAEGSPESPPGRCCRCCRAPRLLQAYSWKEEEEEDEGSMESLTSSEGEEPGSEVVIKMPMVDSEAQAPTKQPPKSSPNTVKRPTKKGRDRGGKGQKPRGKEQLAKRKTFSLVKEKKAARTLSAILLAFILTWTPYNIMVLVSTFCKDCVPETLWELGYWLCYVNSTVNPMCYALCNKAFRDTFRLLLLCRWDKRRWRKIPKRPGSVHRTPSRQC
In short: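 Antagonism is measured as inhibition of the carbachol-evoked calcium rise in CHO cells transfected with rat M1. Cells are dye-loaded, exposed to compound for 10 min, then stimulated with 100 nM carbachol (EC80).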

[15] = molecular target: Muscarinic acetylcholine receptor M1 (Rattus norvegicus) (UniProt P08482); test: qHTS Assay for Antagonists of Acetylcholine Muscarinic M1 Receptor: Measurement of IP-One Response (AID 944; active = well fitted curve in the direction sought with a large enough effect; an effect the other way counts as inactive or inconclusive; note: nearly all actives have a fitted effect of over 75% in size)
In short: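 Antagonist mode with rat M1 receptor transfected into CHO cells. Compound is added first for 10 min, carbachol at its EC80 follows for 30 min, and lysis reagents then allow TR-FRET detection of accumulated IP1.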

[16] = molecular target: Pyruvate kinase (Leishmania mexicana) (UniProt Q27686); test: qHTS Validation Assay for Inhibitors of Leishmania Mexicana Pyruvate Kinase (AID 945; active = well fitted curve in the direction sought with a large enough effect; an effect the other way counts as inactive or inconclusive;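 note: 0% = DMSO only neutral control wells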)
Chain of Pyruvate kinase (Leishmania mexicana) (Q27686 2-499 E452W): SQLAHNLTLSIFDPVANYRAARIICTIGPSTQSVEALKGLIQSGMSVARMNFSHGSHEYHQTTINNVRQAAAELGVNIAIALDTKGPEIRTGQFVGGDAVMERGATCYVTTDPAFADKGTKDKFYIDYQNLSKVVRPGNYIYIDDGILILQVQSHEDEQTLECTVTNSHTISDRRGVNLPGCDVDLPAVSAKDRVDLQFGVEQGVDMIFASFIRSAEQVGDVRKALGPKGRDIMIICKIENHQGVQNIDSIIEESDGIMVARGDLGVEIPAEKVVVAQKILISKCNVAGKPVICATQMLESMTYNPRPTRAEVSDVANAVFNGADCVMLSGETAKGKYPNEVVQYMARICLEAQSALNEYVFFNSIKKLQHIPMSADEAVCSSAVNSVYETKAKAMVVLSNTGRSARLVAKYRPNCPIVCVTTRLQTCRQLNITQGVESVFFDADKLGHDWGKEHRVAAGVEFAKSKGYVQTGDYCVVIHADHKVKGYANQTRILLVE
In short: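 Luminescent ATP detection (PKLight) after a 1 h room-temperature reaction of 0.2 nM LmPYK E451W mutant with 0.5 mM PEP and 0.1 mM ADP at pH 7.2. Activity is normalized to DMSO-only control wells.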

[17] = molecular target: Pyruvate kinase PKM (Homo sapiens) (UniProt P14618); test: qHTS Assay for Activators of Human Muscle Pyruvate Kinase (AID 954; active = well fitted curve in the direction sought with a large enough effect, not every such curve was filed as active;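 note: 0% = uninhibited enzyme and -100% = no enzyme or full thiadiazolimine inhibition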)
Chain of Pyruvate kinase PKM (Homo sapiens) (P14618 whole entry, looked up): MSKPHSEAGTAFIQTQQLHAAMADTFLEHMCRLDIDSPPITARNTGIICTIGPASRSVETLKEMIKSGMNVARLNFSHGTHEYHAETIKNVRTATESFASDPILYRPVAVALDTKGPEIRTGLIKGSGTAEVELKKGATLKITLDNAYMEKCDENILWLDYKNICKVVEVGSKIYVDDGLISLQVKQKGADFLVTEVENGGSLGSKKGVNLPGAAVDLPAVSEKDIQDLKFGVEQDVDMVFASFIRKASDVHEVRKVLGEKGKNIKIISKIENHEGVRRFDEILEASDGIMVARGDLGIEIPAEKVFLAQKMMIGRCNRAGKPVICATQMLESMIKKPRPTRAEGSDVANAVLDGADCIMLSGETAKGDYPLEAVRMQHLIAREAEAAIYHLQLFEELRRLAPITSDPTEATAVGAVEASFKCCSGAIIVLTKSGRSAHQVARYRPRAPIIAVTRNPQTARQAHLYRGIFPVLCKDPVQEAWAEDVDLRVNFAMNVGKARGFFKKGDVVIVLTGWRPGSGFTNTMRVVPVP
In short: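 Screening used highly purified human pyruvate kinase M2 under submaximal activity, with PEP at its Km and ADP below Km. After an hour at room temperature, ATP was read by luciferase luminescence.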

[18] = molecular target: Alpha-galactosidase A (Homo sapiens) (UniProt P06280); test: Counterscreen for Glucocerebrosidase Inhibitors: qHTS Assay for Human alpha-Galactosidase at pH 4.5 (AID 992; active = well fitted curve in the direction sought with a large enough effect; an effect the other way counts as inactive or inconclusive; note: 0% is about no effect)
Chain of Alpha-galactosidase A (Homo sapiens) (P06280 whole entry, looked up): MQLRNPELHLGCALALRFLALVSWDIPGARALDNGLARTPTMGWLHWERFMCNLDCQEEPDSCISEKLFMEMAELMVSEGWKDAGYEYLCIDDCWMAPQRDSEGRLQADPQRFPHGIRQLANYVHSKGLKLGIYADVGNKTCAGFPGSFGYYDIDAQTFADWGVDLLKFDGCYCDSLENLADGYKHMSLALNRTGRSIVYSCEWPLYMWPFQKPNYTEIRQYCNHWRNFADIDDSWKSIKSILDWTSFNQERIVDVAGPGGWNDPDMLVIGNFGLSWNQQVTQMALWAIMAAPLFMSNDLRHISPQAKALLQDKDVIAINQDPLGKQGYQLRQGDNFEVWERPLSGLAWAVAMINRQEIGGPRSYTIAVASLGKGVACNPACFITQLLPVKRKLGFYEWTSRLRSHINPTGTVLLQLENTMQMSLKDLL
In short: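 Each compound is preincubated briefly with 2 nM enzyme before substrate addition (80 uM); plates then sit 20 min at ambient temperature, are quenched with 1M NaOH/1M glycine, and read fluorometrically.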

[19] = molecular target: alpha-glucosidase (Oryza sativa, rice) (UniProt Q653V4); test: Counterscreen for Glucocerebrosidase Inhibitors: qHTS Assay for Rice alpha-Glucosidase at pH 5.0 (AID 997; active = well fitted curve in the direction sought with a large enough effect; an effect the other way counts as inactive or inconclusive;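 note: 0% = full activity with enzyme and -100% = basal without enzyme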)
In short: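 Endpoint fluorogenic assay at pH 5.0: compounds (0.7 nM to 77 uM) titrated against 4 nM rice enzyme and 400 uM 4-MU-alpha-glucoside for 20 min at room temperature; NaOH/glycine stop, read ex 365/em 440 nm, Hill-fitted AC50.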

Cn1c(=O)c(CCc2ccccc2)nc2cnc(N3CCNCC3)nc21
inactive: activity change, negative = inhibition [1] -6.16% | activity change, negative = inhibition [2] 8.46% | activity, negative = inhibition [3] 11.7% | Potency [4] > 9.22 µM | Potency [5] > 46 µM | Potency [6] | Potency [7] | Potency [8]

C[N+]1(CCC(=O)c2ccco2)CC2CCC(CC2)C1 (centres undefined)
inactive: activity change, negative = inhibition [1] 6.86% | Potency [9] | activity, negative = inhibition [3] 1.18% | Potency [4] > 46 µM | Potency [5] > 9.22 µM | Potency [6] | Potency [7] | Potency [10]

CN(/N=C\c1ccccc1O)c1ccc2ccccc2n1
inactive: activity change, negative = inhibition [1] -2.44% | activity change, negative = inhibition [2] -9.81% | activity, negative = inhibition [3] 1.98% | Potency [4] > 46 µM | Potency [5] > 9.22 µM | Potency [6] | Potency [7]

O=C(O)CSCCc1ccccc1
inactive: activity change, negative = inhibition [1] 6.88% | Potency [9] | activity, negative = inhibition [3] 16.8% | Potency [4] > 46 µM | Potency [5] > 9.22 µM | Potency [6] | Potency [7]

c1ccc2cc(NCNc3ccc4ccccc4c3)ccc2c1
inactive: activity change, negative = inhibition [2] -15.6% | activity, negative = inhibition [3] -2.06% | Potency [4] > 46 µM | Potency [5] > 9.22 µM | Potency [6] | Potency [7]
active: Potency [9] 0.631 µM | Potency [11] 2.51 µM

COc1ccccc1OC[C@H](O)CN1CCN(CC(=O)Nc2c(C)cccc2C)CC1
inactive: activity change, negative = inhibition [1] -8.83% [at 38 µM] | activity change, negative = inhibition [2] 12.3% [at 38 µM] | Potency [4] > 46 µM | Potency [5] > 46 µM | Potency [6] | Potency [7] | outcome [12] | outcome [13] | Potency [14] | Potency [15] | outcome [16] | outcome [17] | outcome [18] | Potency [19]

COc1ccc(CCN(C)CCC[C@@](C#N)(c2cc(OC)c(OC)c(OC)c2)C(C)C)cc1OC
inactive: activity change, negative = inhibition [1] 2.08% [at 38 µM] | activity change, negative = inhibition [2] -29.4% [at 38 µM] | activity, negative = inhibition [3] -12.4% [at 38 µM] | Potency [4] > 46 µM | Potency [5] > 46 µM | outcome [12] | outcome [13] | Potency [15] | outcome [16] | outcome [17] | outcome [18] | Potency [19]
